# The campaign covered roughly 360,000 compounds. About 4,200 (1.2%) were called active.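 Rule for the calls: active = mean replicate inhibition at least 60% with every replicate also reaching 60%; inconclusive = only one of the two criteria is met; inactive = mean below 60% and not all replicates reaching 60%.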 For the sample, actives were picked, then their nearest neighbours and some compounds at random.
# Assay: PAX8 transcriptional activity inhibition in RMG-I – RMG-I cells, luciferase, single concentration, primary screen (AID 652154);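 note: luciferase light reporting Pax8 driven TPO promoter activity; plate controls were median of neutral control wells for no effect and mitoxantrone controls for full effect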
# Settings: RMG-I TPO-luciferase reporter, SteadyGlo, 24 h; at 12.6 µM; hits give high values
row,SMILES,inhibition
1,Cc1ccc(-c2nc3ccc(Cl)cn3c2Cc2ccccc2)cc1,-103% (inactive)
2,C[C@@H]1CCCCO[C@@H](CN(C)S(C)(=O)=O)[C@H](C)CN([C@@H](C)CO)C(=O)c2cc(NS(=O)(=O)c3ccc(F)cc3)ccc2O1,6.52% (inactive)
3,Cc1ccc(-c2csc(NC3OC(=O)c4ccccc43)n2)cc1 (stereo unspecified),92.3% (active)
4,COc1ccc(CN(C)C[C@@H]2OCCCC[C@H](C)Oc3ccc(NS(=O)(=O)c4ccc(F)cc4)cc3C(=O)N([C@H](C)CO)C[C@H]2C)cc1,-1.69% (inactive)
5,CCCNC(=O)N[C@@H]1CC[C@@H](CCn2cc(C3CC3)nn2)O[C@@H]1CO,3.4% (inactive)
6,C[C@@H](O)C#Cc1ccc2c(c1)O[C@@H](CN(C)C)[C@@H](C)CN([C@@H](C)CO)S2(=O)=O,-0.827% (inactive)
7,O=C(COC(=O)/C=C/c1cccc(Cl)c1)NCc1cccs1,6.69% (inactive)
8,O=C(C[C@H]1C[C@H]2c3cc(NC(=O)CC4CC4)ccc3O[C@H]2[C@H](CO)O1)NCc1ccccn1,-23.5% (inactive)
9,N#Cc1c(NC(=O)C2CCCO2)sc2c1CCCCC2 (stereo unspecified),-175% (inactive)
10,CCCC#Cc1ccc2c(c1)O[C@H](CN(C)C(=O)CC)[C@@H](C)CN([C@H](C)CO)S2(=O)=O,-14.1% (inactive)
11,CCCNC(=O)N1C[C@@H](C)[C@@H](OC)CN(C)C(=O)c2ccc(NC(=O)CCC)cc2OC[C@H]1C,1.97% (inactive)
12,C=CC[C@]12C[C@@]3(O[C@H](c4ccc(C(F)(F)F)cc4)N=C3C[C@H](c3ccc(OC)cc3)[C@H]1C)N(C1CCN(Cc3ccccc3)CC1)C2=O,-2.39% (inactive)
13,C[C@@H]1CN([C@H](C)CO)C(=O)c2cccc(NC(=O)c3ccncc3)c2O[C@@H]1CN(C)C,-8.91% (inactive)
14,COc1ccc(OC)c(C2C3=C(N=c4s/c(=C\c5cccc(O)c5)c(=O)n42)c2ccccc2CC3)c1 (stereo unspecified),64.2% (active)
15,CC(C)c1cc(N=O)cc(C(C)C)c1O,1.72% (inactive)
16,C[C@H](CO)N1C[C@H](C)[C@@H](CN(C)S(=O)(=O)c2ccc([N+](=O)[O-])cc2)OCc2ccccc2-c2c(n(C)c3ccccc23)C1=O,16.1% (inactive)
17,COc1cccc(-c2ccc3n(c2=O)C[C@H]2[C@H](CO)[C@@H](C(=O)N4CCCCC4)N(C)[C@@H]32)c1,10.3% (inactive)
18,C/C(CC1CC(C)(C)OC1=O)=N/Nc1nc(-c2ccccc2)cs1 (stereo unspecified),19.2% (inactive)
19,CCCNC(=O)Nc1ccc2c(c1)OC[C@@H](C)N(CCC)C[C@H](C)[C@@H](OC)CN(C)C2=O,-2.35% (inactive)
20,O=C(C(=O)N1CCC(CNC(=O)c2cccnc2Cl)CC1)c1cccs1,-11.9% (inactive)
21,COC(=O)/C=C\C(=O)Nc1cccc([N+](=O)[O-])c1,87.5% (active)
22,O=C(C[C@H]1CC[C@H]2[C@@H](COC[C@@H](O)CN2Cc2cccc(C(F)(F)F)c2)O1)NCc1ccncc1,-1.84% (inactive)

row,SMILES,inhibition
1,COc1ccccc1NC(=O)N1[C@@H]2CNC[C@H]1C2c1ccc(-c2ccccc2C)cc1 (stereo partly specified),-13.6% (inactive)
2,CC1Cc2ccccc2N1C(=O)CSc1nnc(C2CC2)n1C (stereo unspecified),78.3% (active)
3,COc1cc(OC)cc(C(=O)N[C@H](C(=O)Nc2nc3ccccc3[nH]2)C(C)C)c1,81.6% (active)
4,O=C(C1CCC1)N1CCCCN2[C@H](C1)[C@@H](c1ccc(C#CC3CCCC3)cc1)[C@@H]2CO,36.8% (inactive)
5,COc1cccc(-c2ccc([C@H]3[C@H]4CN(C(=O)NC(C)C)CC(=O)N4[C@H]3CO)cc2)c1,-13.6% (inactive)
6,C=CC[C@@H](CC(=O)N[C@H](CO)Cc1ccccc1)C(=O)N[C@@H](COC(=O)[C@@H](CC=C)Cc1ccc(F)cc1)Cc1c[nH]c2ccccc12,25.6% (inactive)
7,Cc1ccc(S(=O)(=O)Nc2ccc3c(c2)CC(=O)N([C@@H](C)CO)C[C@H](C)[C@H](CN(C)Cc2ccccc2)O3)cc1,-12.9% (inactive)
8,O=C(CC1CC1)N1CC(=O)N2[C@H](CO)[C@H](c3ccc(C#Cc4ccc(F)cc4)cc3)[C@@H]2C1,2.13% (inactive)
9,C[C@@H]1CN([C@H](C)CO)C(=O)c2c(c3ccccc3n2C)-c2ccccc2CO[C@H]1CN(C)S(=O)(=O)c1ccccc1F,40.5% (inactive)
10,C[C@@H]1CCCCO[C@@H](CN(C)Cc2ccc(C(F)(F)F)cc2)[C@H](C)CN([C@H](C)CO)C(=O)c2cc(NS(=O)(=O)c3ccc(F)cc3)ccc2O1,104% (active)
11,C[C@H]1CN([C@@H](C)CO)C(=O)c2cc(NC(=O)Nc3ccccc3)ccc2O[C@H]1CN(C)C(=O)Nc1ccc(F)cc1,-5.44% (inactive)
12,COc1ccc(NC(=O)N(C)C[C@H]2Oc3ccc(N(C)C)cc3C(=O)N([C@@H](C)CO)C[C@H]2C)cc1,-20.3% (inactive)
13,C[C@@H]1CCCCO[C@@H](CN(C)Cc2ccc(C(F)(F)F)cc2)[C@@H](C)CN([C@H](C)CO)C(=O)c2cc(NC(=O)Nc3ccccc3)ccc2O1,-1.66% (inactive)
14,C=CCC[C@H](Cc1ccc(F)cc1)C(=O)OC[C@H](C)NC(=O)[C@H](CC=C)CC(=O)N(CCO)Cc1ccccc1,23.7% (inactive)
15,CC(=O)NC[C@H]1[C@H](c2ccc(C3=CCCCC3)cc2)[C@@H](CO)N1C(=O)NC(C)C,-0.865% (inactive)
16,OC[C@@H]1CN(Cc2ccc(F)cc2)C[C@H](n2cnc3c(NC4CCCC4)ncnc32)O1,3.85% (inactive)
17,Cc1ccc(-c2cc(C(=O)N/N=C/C=C/c3ccccc3)n[nH]2)o1,47.7% (inactive)
18,C[C@H]1CCCCO[C@@H](CN(C)Cc2ccc(C(F)(F)F)cc2)[C@@H](C)CN([C@@H](C)CO)C(=O)c2cc(NC(=O)Nc3ccccc3)ccc2O1,67.9% (active)
19,Cc1ccccc1S(=O)(=O)N1[C@@H](C#N)[C@H](c2ccccc2)[C@@H]1CO,-4.36% (inactive)
20,CCN1CCN(CCNC(=O)c2ccc(/C=C3/Sc4ccccc4N(Cc4cccc(C)c4)C3=O)cc2)CC1,84.9% (active)
21,CN(C(=O)CN1C(=O)S/C(=C\c2ccccc2F)C1=O)C1CCS(=O)(=O)C1 (stereo unspecified),10.3% (inactive)
22,COCC(=O)N(C)C[C@@H]1Oc2cc(C#Cc3cccnc3)ccc2S(=O)(=O)N([C@H](C)CO)C[C@H]1C,6.54% (inactive)

row,SMILES,inhibition
1,CCCNC(=O)N1[C@H](CNC(C)=O)[C@@H](c2ccc(C3=CCCC3)cc2)[C@@H]1CO,-5.47% (inactive)
2,C[C@@H]1CN([C@@H](C)CO)S(=O)(=O)c2ccc(-c3cccc(C(=O)N(C)C)c3)cc2O[C@@H]1CN(C)C,-0.377% (inactive)
3,CN1C(=O)c2cc(NC(=O)c3ccc(F)cc3)ccc2OC[C@H]2O[C@H](CC(=O)N3CCOCC3)CC[C@@H]21,-0.681% (inactive)
4,Cc1ccnc(NC(=O)C2CCN(S(=O)(=O)c3c(C)c(C)cc(C)c3C)CC2)c1,74.9% (active)
5,O=C(NS(=O)(=O)c1cccs1)[C@H]1O[C@@H](n2ccc(=O)[nH]c2=O)[C@H](O)[C@@H]1O,-7.69% (inactive)
6,C=CCn1c(COc2cccc3cccnc23)nnc1SCC(=O)OC,21.9% (inactive)
7,COc1ccccc1NC(=O)N1CCCCN2[C@H](C1)[C@H](c1ccc(-c3ccccc3)cc1)[C@@H]2CO,-14.1% (inactive)
8,Cc1ccc(S(=O)(=O)N(C)C[C@@H]2OCCCC[C@@H](C)Oc3ccc(NS(=O)(=O)c4ccc(F)cc4)cc3C(=O)N([C@H](C)CO)C[C@H]2C)cc1,65.5% (active)
9,O=C(Nc1c(Cl)c(C2CC2)nn1-c1ccccc1)C(Cl)(Cl)Cl,12.8% (inactive)
10,COc1ccc(-c2csc3ncnc(N4CCN(S(=O)(=O)c5ccccc5C#N)CC4)c23)cc1,9.25% (inactive)
11,C[C@@H]1CN([C@@H](C)CO)C(=O)Cc2cc(NC(=O)Nc3ccc(C(F)(F)F)cc3)ccc2O[C@H]1CN(C)Cc1ccc(C(=O)O)cc1,-5.6% (inactive)
12,CN1[C@@H]2CN(C(=O)c3ccc(F)cc3)c3ccccc3[C@@H]2[C@@H]1CO,-1.94% (inactive)
13,C[C@@H]1ON(C)[C@H]2C[C@H]3c4cc(N5CCOCC5)ccc4CCN3C[C@@H]12,-4.88% (inactive)
14,CCCC#Cc1ccc([C@H]2[C@@H](CO)N3CCCCN(S(=O)(=O)CC)C[C@H]23)cc1,6.07% (inactive)
15,CCOC(=O)C1CCN(S(=O)(=O)c2ccc3c(c2)N(C(C)=O)CCO3)CC1,8.01% (inactive)
16,C[C@H]1CCCCO[C@@H](CN(C)Cc2ccccc2)[C@@H](C)CN([C@@H](C)CO)C(=O)c2cc(NC(=O)Cc3ccccc3)ccc2O1,-9.52% (inactive)
17,O=C(Nc1ccccc1)N[C@@H]1CC[C@H](CCNS(=O)(=O)c2ccccc2F)O[C@@H]1CO,-8.59% (inactive)
18,CNC[C@H]1Oc2ccc(NC(=O)Nc3ccc4c(c3)OCO4)cc2CC(=O)N([C@H](C)CO)C[C@H]1C,2.09% (inactive)
19,Cc1cccc(CS(=O)(=O)c2ncc(Cl)c(C(=O)Nc3ccc(F)cc3)n2)c1,96.3% (active)
20,C/C=C/c1ccc([C@H]2[C@@H](CO)N(C(=O)CN(C)C)C23CN(C(=O)C2CCCC2)C3)cc1,-21.3% (inactive)
21,Cc1cc(C)cc(N(CC(=O)NCCSCc2ccco2)S(C)(=O)=O)c1,3.24% (inactive)
22,C=C1C(=O)[C@]23C[C@H]1CCC2[C@@]1(C)C(C[C@@H]3O)[C@](C)(C(=O)O)CC[C@@H]1O (stereo partly specified),71.9% (active)
